Texas Red fluor = Texas Red region autofluorescence; Compound fluorescence, Texas Red channel, 547/618 nm; hits give high values; max dye-equivalent concentration, M; 0.06% of 59,000 active; in the data active = max dye-equivalent concentration above about 10 nM; inconclusive = between about 1.1 nM and that limit
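qHTS profiling of intrinsic compound fluorescence; 100 mM Tris pH 8.0; 15 min RT; ex 547 / em 618 nm; response expressed as Texas Red dye-equivalent concentration from six-point plate standard.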
A488 autofl = compound fluoresces in the A488 spectral region; compound autofluorescence, A488 spectral region, dye equivalency; Compound Type: qHTS ECL - MLSMR; max dye equivalency, M; 0.1% of 59,000 active; AID 591
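Autofluorescence read at ex 480/em 540 nm after 15 min RT in 100 mM Tris pH 8.0; compound signal normalized to A488 standard series on each plate, reported as dye-equivalent concentration at each test concentration.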
Fluorescein fluor = compound fluoresces in the fluorescein spectral region | 0.91% of 59,000 active | max fluorescein-equivalent concentration, M | Compound autofluorescence, 480/540 nm, fluorescein-equivalent; hits give high values | AID 593; in the data active = max fluorescein-equivalent concentration above about 10 nM; inconclusive = between about 1.1 nM and that limit
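Tris 100 mM pH 8.0; 15 min RT; CCD read, ex 480/em 540 nm. Output: fluorescein-equivalent concentration per compound concentration, from six-point dye series on each plate.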
Resorufin autofl = resorufin region autofluorescence; max dye-equivalent concentration, M; 0.04% of 59,000 active; Compound fluorescence, resorufin region 547/598 nm, buffer; hits give high values
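Read-out: intrinsic compound fluorescence at ex 547/em 598 nm after 15 min at RT in pH 8.0 Tris (100 mM). Values expressed as resorufin-equivalent concentration from per-plate standard series.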
Rhodamine autofl = compound autofluorescence in rhodamine spectral region; Rhodamine-region fluorescence, 547/598 nm, Tris buffer; hits give high values; max dye-equivalent concentration, M; 0.05% of 59,000 active; AID 594; in the data active = max dye-equivalent concentration above about 11 nM; inconclusive = between about 1.1 nM and that limit
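Steps: pin-transfer compounds into pH 8.0 Tris (100 mM), hold 15 min at room temperature, image with a 547/598 nm filter pair, and convert intensities to rhodamine-equivalent concentration using a six-point on-plate rhodamine series.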
A647 fluor = A647 region autofluorescence; Compound fluorescence, A647 channel (570/671 nm), Tris buffer; max dye-equivalent concentration, M; 59,000 tested, under 10 active; AID 592
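Tris 100 mM pH 8.0; cpd + A647 stds pin-transferred; 15 min RT; CCD imager, ex 570/em 671. Output = A647-equivalent conc. per cpd conc.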
Large screens that a line does not name were inactive; ! = a repeat was not active. Shown are actives, neighbours in structure and some others; about 0.9% of the full set was active somewhere. Unless noted, no rule for the calls is given here.

O=C1/C(=C/c2ccccc2)[C@@H](NC2CCCCC2)c2ccccc21	Texas Red fluor inconclusive
N[C@H](Cc1ccc(O)c(I)c1)C(=O)O	Texas Red fluor inconclusive
O=CNc1ncn[nH]1	Fluorescein fluor inconclusive
CCN1C(=O)/C(=C/N2CCc3ccccc32)SC1=S	A488 autofl 1.3e-08M, Fluorescein fluor 2.2e-07M
N/N=C1/CC(=O)NC(=O)N1	Texas Red fluor inconclusive, Fluorescein fluor inconclusive
CCOC(=O)C1=C(C)NC(C)=C(C(=O)OC)[C@H]1c1cccc(Cl)c1Cl	Fluorescein fluor inconclusive
Nc1cc(-c2ccncc2)c[nH]c1=O	Fluorescein fluor 1.1e-08M
C=CCn1c(=S)[nH]c2nc3c(cc2c1=O)CCCC3	none
N#CC(C(=O)NCCc1ccccc1)c1nc2ccccc2nc1N1CCOCC1 (stereo not drawn)	Fluorescein fluor inconclusive
Cc1ccc(N2C(=O)c3cccc4c(N5CCN(C)CC5)ccc(c34)C2=O)c2cccnc12	A488 autofl inconclusive, Fluorescein fluor 2.6e-08M
O=C(O)c1ccc2c(c1)NC(=O)C(N1CCCC1)S2 (stereo not drawn)	Fluorescein fluor 1.1e-08M
CCCCCCOC(=O)C(C#N)c1nc2ccccc2nc1N1CCOCC1 (stereo not drawn)	Fluorescein fluor inconclusive
CCOC(=O)c1sc(N)c(C#N)c1COC(=O)CNC(=O)c1ccccc1	Fluorescein fluor 3e-08M
CCOC(=O)N1CCN(c2ccc(Cl)c(Cl)c2)CC1	none
Cc1ccc(-c2c3c(=O)n(C)c(=O)n(C)c3c3c(C)cc(C)nn23)cc1	Texas Red fluor inconclusive, Fluorescein fluor 1.28e-08M
COc1cc(Cn2c(N)c(C#N)c3nc4ccccc4nc32)cc(OC)c1	Fluorescein fluor inconclusive
CCCCOc1ccc(C2C3CN(C(=O)OCC)CC=C3C(C#N)=C(N)C2(C#N)C#N)cc1OC (stereo not drawn)	Fluorescein fluor inconclusive
Cc1ccc(S(=O)(=O)NC(=O)OC23COCN2COC3)cc1	Fluorescein fluor inconclusive
C=CCn1c(=S)[nH]c2ccc(Br)cc2c1=O	Fluorescein fluor 1.9e-08M
c1ccc2c(-c3ccncc3)c[nH]c2c1	Fluorescein fluor inconclusive
Cc1ccc(N2C(=O)[C@@H]3[C@H](C2=O)C2c4ccccc4C=CN2[C@@H]3C(=O)c2ccco2)cc1 (stereo partly drawn)	Texas Red fluor inconclusive, Fluorescein fluor 1.1e-08M
CC1=c2c(oc3cc(O)c(Nc4c(C)cc(O)cc4O)c(C)c23)=CC(=O)C1=Nc1c(C)cc(O)cc1O	Texas Red fluor 2.6e-07M, Fluorescein fluor 1.5e-08M, Resorufin autofl 7.4e-08M, Rhodamine autofl 1.2e-07M
Cc1ccc(S(=O)(=O)N2CCC(C(=O)Nc3nnc(C4CCCC4)s3)CC2)cc1	Fluorescein fluor 1.2e-08M
CCCCOC(=O)C(C#N)c1nc2ccccc2nc1N1CCOCC1 (stereo not drawn)	A488 autofl inconclusive, Fluorescein fluor 2.9e-08M
CN1CCc2c(sc3c2C(=O)NC(c2cccs2)N3)C1 (stereo not drawn)	Texas Red fluor inconclusive, Fluorescein fluor 1.8e-08M
COc1cc2c(cc1OC)CN(C(=O)CSc1nc(N)c(C#N)cc1C#N)CC2	Texas Red fluor inconclusive, Fluorescein fluor 1.9e-08M
COCCn1c(=O)cnc2cnc(Nc3cccc(OC)c3)nc21	none
CCN(CC)c1nc2ccccc2nc1C(C#N)C(=O)NCCCOC (stereo not drawn)	Fluorescein fluor inconclusive
Cc1noc(C)c1C(=O)N1CCC2(CCCN(c3ncccn3)C2)CC1	Texas Red fluor inconclusive, Fluorescein fluor inconclusive
CC(C)CO[C@H](c1ccc2c(c1)OCO2)[C@H](C)Br	Fluorescein fluor inconclusive
Cc1nn(-c2ccccc2)c(Cl)c1C1C(C#N)=C(N)OC2=C1C(=O)CCC2 (stereo not drawn)	Fluorescein fluor inconclusive
Cn1c2ccccc2c(=O)n2c(=O)c3ccccc3cc12	A488 autofl inconclusive, Fluorescein fluor 3.9e-08M
O=C(O)[C@@H]1[C@@H]2C[C@H]3c4[nH]c5ccccc5c4CCN3C[C@@H]2CC[C@@H]1O	Fluorescein fluor 1.7e-08M!

Screens as filed in PubChem BioAssay.
